Reference: PubChem BioAssay (NCATS)
Results filed as inconclusive are left out. Calls of active or inactive are those of the source. Calls come from the whole dose curve; as a rule, active = well fitted inhibition curve with a large enough effect; inconclusive = small, poorly fitted or top-dose-only effect; inactive = no such curve, though single readings can be large or run the other way.

target: Cytochrome P450 3A4 (Homo sapiens) (UniProt P08684); test: qHTS Assay for Inhibitors and Substrates of Cytochrome P450 3A4 (AID 884); details: recombinant CYP3A4, Luciferin-PPXE luminescence; series mostly up to 57.1 µM; note: nearly all actives have a fitted effect of over 50% in size
Procedure, shortened: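 20 nM human CYP3A4 with 25 uM Luciferin-PPXE (at KM) in 200 mM KPO4, preincubated 10 min with compound; NADPH regeneration started a 60 min RT reaction. Luciferin detected by luminescence, normalized to 57 uM ketoconazole as full inhibition.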
Potency is the fitted concentration of half-maximal effect.

Sequence of Cytochrome P450 3A4 (Homo sapiens) (P08684 whole entry, looked up): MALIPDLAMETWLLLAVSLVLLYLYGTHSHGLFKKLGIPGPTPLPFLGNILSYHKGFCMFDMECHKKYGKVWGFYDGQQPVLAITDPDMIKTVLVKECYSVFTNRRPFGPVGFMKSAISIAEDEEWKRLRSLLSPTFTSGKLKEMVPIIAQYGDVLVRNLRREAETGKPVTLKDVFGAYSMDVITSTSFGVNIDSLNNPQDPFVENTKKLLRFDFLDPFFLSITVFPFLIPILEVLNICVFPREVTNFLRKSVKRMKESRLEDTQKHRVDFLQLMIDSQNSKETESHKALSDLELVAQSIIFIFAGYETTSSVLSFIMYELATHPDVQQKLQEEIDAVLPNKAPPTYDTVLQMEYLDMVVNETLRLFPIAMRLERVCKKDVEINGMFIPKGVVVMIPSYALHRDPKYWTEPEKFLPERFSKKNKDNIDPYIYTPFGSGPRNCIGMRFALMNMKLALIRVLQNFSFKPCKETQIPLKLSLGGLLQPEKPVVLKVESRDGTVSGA

Potency, active:
CC(Cc1ccccc1)C(=O)NCCc1c[nH]c2ccccc12 (stereo not given) 2.51 µM
CCC1=C2CC[C@H]3C(=O)N(c4ccccc4)C(=O)[C@H]3[C@H]2[C@@]2(Cc3ccccc3)C(=NCC3CC3)OC(=O)N2C1=O 5.01 µM
CCC1=C2CC[C@H]3C(=O)N(c4ccccc4)C(=O)[C@H]3[C@H]2[C@@]2(Cc3ccccc3)C(=O)N(CC(=O)OC)C(=O)N2C1=O 3.98 µM
N#Cc1ccc(C23CC4(C2)[C@H](CN(CC2CCCCC2)[C@@H]4c2ccccc2)C3c2ccccc2)cc1 (stereo not given in full) 15.8 µM
CCC1=C2CC[C@H]3C(=O)N(CC)C(=O)[C@H]3[C@H]2[C@@]2(Cc3ccccc3)C(=O)N(CCOC)C(=O)N2C1=O 15.8 µM
Cn1c(=O)c(C(=O)COC(=O)c2cc(C(F)(F)F)nc3c(C(F)(F)F)cccc23)c(N)n(CC2CC2)c1=O 3.98 µM
COC(=O)c1ccc(C(NC(=O)OCc2ccccc2)/C(C)=C/[C@@H](C)C(=O)N(C)Cc2cccnc2)cc1 (stereo not given in full) 0.794 µM
COc1ccc(O[C@H]2C=C[C@@H](c3ccccc3)O[C@H]2COC(=O)CC/C(C)=N\O[C@@H](C)c2cc(-c3c(C)cc(C)cc3C)no2)cc1 3.16 µM
COC(=O)c1cccc(C23CC4(C2)[C@H](CN(C)[C@@H]4c2ccccc2)C3c2ccc(C(F)(F)F)cc2)c1 (stereo not given in full) 12.6 µM
O=c1cc(-c2cccc(O)c2)oc2cccc(O)c12 7.94 µM
O=c1oc2ccccc2c2oc3cc(O)c(O)cc3c12 20 µM
CCC1=C(OC(=O)N(CC)CC)N2C(=O)OC(=NCC3CC3)[C@]2(C)[C@H]2C1=CC[C@H]1C(=O)N(c3ccccc3)C(=O)[C@H]12 3.16 µM
C/C(CCN1CCCCc2nc(C)c(C)cc21)=N\OC[C@@H](O)COCc1ccco1 3.98 µM
COC(=O)[C@@H]1C[C@@]2(O)[C@@H](O)[C@@H](O)[C@@H](O)C[C@H]2N1Cc1cc(OC)cc(OC)c1 3.16 µM
COC(=O)[C@H]1C[C@H]2CC[C@H](O)C[C@H]2N1Cc1c(F)cccc1Cl 12.6 µM
COC(=O)C/C=C\[C@@H](C)[C@@H](/C=N\O[C@@H](C)CN1CCCCc2nc(C)c(C)cc21)NS(=O)(=O)c1ccc(C)cc1 3.98 µM
CCC1=C(OC(=O)N(CC)CC)N2C(=O)OC(=NCC3CC3)[C@]2(Cc2ccccc2)[C@H]2C1=CC[C@H]1C(=O)N(CC)C(=O)[C@H]12 5.01 µM
CCC1=C(OC(=O)N(CC)CC)N2C(=O)OC(=NCC(=O)OC)[C@]2(C)[C@H]2C1=CC[C@H]1C(=O)N(C)C(=O)[C@H]12 12.6 µM
CCCC[C@@H]1C[C@H]1[C@@H](NP(=O)(c1ccccc1)c1ccccc1)c1ccccc1OC 3.98 µM
FC(F)(F)c1ccc(C2[C@H]3CN(Cc4cccnc4)[C@H](c4ccccc4)C34CC2(c2ccccc2)C4)cc1 (stereo not given in full) 3.16 µM
CCC1=C(OC(=O)N(CC)CC)N2C(=O)OC(=NCCOC)[C@]2(Cc2ccccc2)[C@H]2C1=CC[C@H]1C(=O)N(CC(=O)OC)C(=O)[C@H]12 6.31 µM
COC(=O)C/C=C\[C@@H](C)[C@@H](/C=N\O[C@@H](C)c1cn([C@H](CO)Cc2ccccc2)nn1)OC 3.98 µM
c1ccc(C2[C@H]3CN(Cc4cccnc4)[C@H](c4ccccc4)C34CC2(c2cccnc2)C4)cc1 (stereo not given in full) 1.58 µM
Cn1c(N)c(C(=O)COC(=O)c2cc(-c3ccccc3)nc3ccccc23)c(=O)n(C)c1=O 12.6 µM
CCC1=C(OC(=O)N(CC)CC)N2C(=O)OC(=NCCc3c[nH]c4ccccc34)[C@]2(Cc2ccccc2)[C@H]2C1=CC[C@H]1C(=O)N(CC)C(=O)[C@H]12 2 µM
COCCN=C1OC(=O)N2C(=O)C3=C4C(C[C@H]5C(=O)N(c6ccccc6)C(=O)[C@H]5[C@H]4[C@@]12Cc1ccccc1)[C@H]1C(=O)N(c2ccccc2)C(=O)[C@H]1[C@H]3C (stereo not given in full) 5.01 µM
Clc1ccc(C2[C@H]3CN(CC4CCCCC4)[C@H](c4ccccc4)C34CC2(c2cccnc2)C4)cn1 (stereo not given in full) 3.98 µM
CCC1=C(OC(=O)N(CC)CC)N2C(=O)OC(=NCC3CC3)[C@]2(Cc2ccccc2)[C@H]2C1=CC[C@H]1C(=O)N(c3ccccc3)C(=O)[C@H]12 2.51 µM
Cc1ccc(CC(Cc2nc3ccccc3[nH]2)c2nc3ccccc3[nH]2)cc1 (stereo not given) 1.26 µM
FC(F)(F)c1ccc(CN2C[C@@H]3C(c4ccccc4)C4(c5cccnc5)CC3(C4)[C@H]2c2ccccc2)cc1 (stereo not given in full) 15.8 µM
COc1cccc([C@@H]2Oc3ccc(OC)cc3/C(=N/O[C@@H](C)c3cn([C@H]4COC[C@H]4O)nn3)[C@@H]2O)c1 3.16 µM
CCC1=C(OC(=O)N(CC)CC)N2C(=O)OC(=NCc3ccccc3)[C@]2(C)[C@H]2C1=CC[C@H]1C(=O)NC(=O)[C@H]12 5.01 µM
O=C(/C=C/c1ccc2c(c1)OCO2)c1cccs1 0.501 µM
COC(=O)c1cccc(C23CC4(C2)[C@H](CN(C)[C@@H]4c2ccccc2)C3c2ccccc2)c1 (stereo not given in full) 7.94 µM
CCC1=C(OC(=O)N(CC)CC)N2C(=O)OC(=NCC(=O)OC)[C@]2(C)[C@H]2C1=CC[C@H]1C(=O)N(CC)C(=O)[C@H]12 6.31 µM
CCCCNC(=O)C(c1ccc(OCC(=O)OC)c(C(=O)OC)c1)N(Cc1ccccn1)C(=O)CCCCCN1C(=O)NC(c2ccc(-c3ccccc3)cc2)C(C(=O)OCc2ccccc2)=C1C (stereo not given) 7.94 µM
COC(=O)c1cccc(C23CC4(C2)[C@H](CN(Cc2cccnc2)[C@@H]4c2ccccc2)C3c2ccc(Cl)nc2)c1 (stereo not given in full) 2 µM
COC(=O)[C@@H]1C[C@@]2(O)[C@H](O)[C@H](O)[C@H](O)C[C@H]2N1Cc1ccccc1OS(=O)(=O)c1ccc(C)cc1 7.94 µM
C#CCCCO/N=C1/C[C@@H](O)[C@@H](O)[C@@H]2[C@@H]3C(=O)N([C@@H](C)c4ccccc4)C(=O)[C@H]3CC[C@H]12 3.98 µM
FC(F)(F)c1ccc(C2[C@H]3CN(Cc4cccnc4)[C@H](c4ccccc4)C34CC2(c2cccnc2)C4)cc1 (stereo not given in full) 2 µM
